This note sets out measurements from PubChem BioAssay (EPA / NIEHS).

Each structure is given as a SMILES string. “And” between values parts separate entries of the source, which are not always exact repeats. Equal values may be shown once. The source made the active and inactive calls. How the source made its calls: active means hit-call score of the fitted dose curve at least 0.9, where 1 is the maximum; inactive means score below 0.9.

Read-out in this experiment: Vascular cell adhesion molecule 1 (VCAM1), VCAM1 (gene 7412)
Briefly: BSK_LPS_VCAM1: BioMAP Diversity Plus: LPS Assay for Vascular cell adhesion molecule 1 (VCAM1) Biomarker Activity (AID 2283086). As to conditions: primary human HUVEC with PBMC; actives raise or lower the signal. Here is the method:
BSK_LPS is a cell-based, multiplexed-readout assay that uses umbilical vein endothelium and peripheral blood mononuclear cells, a human vascular primary cell co-culture, with measurements taken at 24 hours after chemical dosing in a 96-well plate.BSK_LPS_VCAM1 is an assay component measured in the BSK_LPS assay. It measures VCAM-1 antibody related to regulation of gene expression using ELISA technology.Data from the assay component BSK_LPS_VCAM1 was analyzed into 1 assay endpoint. This assay endpoint, BSK_LPS_VCAM1, was analyzed with bidirectional fitting relative to DMSO as the negative control and baseline of activity. Using a type of binding reporter, gain or loss-of-signal activity can be used to understand changes in the signaling as they relate to the gene VCAM1. Furthermore, this assay endpoint can be referred to as a primary readout, because this assay has produced multiple assay endpoints where this one serves a signaling function. To generalize the intended target to other relatable targets, this assay endpoint is annotated to the cell adhesion molecules intended target family, where the subfamily is Immunoglobulin CAM.
The levels of cell surface (or secreted, indicated by the prefix "s") biomarker endpoints were measured by ELISA. Overt cytotoxicity to cells in confluent adherent cultures (all systems other than the BT system) was assessed by measuring total protein levels using sulforhodamine B (SRB) staining in parallel cultures at the time of biomarker measurements, indicated as SRB endpoints. For proliferation assays for adherent cell types, individual cell types are cultured at sub-confluence and relative cell numbers quantified by SRB staining at time points optimized for each system (48 h: 3C and CASM3C systems; 72 h: BT and HDF3CGF systems; 96 h: SAg system). SRB was performed by staining cells with 0.1% SRB after fixation with 10% TCA and reading wells at 560 nm.Viability and proliferation of PBMC (T cells) was quantified by Alamar Blue reduction for the SAg and BT systems. For PBMC viability (referred to as PBMC Cytotoxicity within the assay endpoint names), cells were plated (75,000/well in a 96-well plate) and then chemical samples added for 1 h before addition of activators, SEB and TSST-1 (20 ng/mL final concentration each). Cells were incubated for 90 h. Then, Alamar Blue (20 uL/well) (Invitrogen, Cat DAL1100) was added for 6 h, and the plates were read with a fluorescence microplate reader at 546/580 nm (excitation/emission). For PBMC proliferation, cells were plated and activated as above but incubated for only 16 h prior to addition of Alamar Blue. Plates were read after 6 h.
Consider `O=C(CC(=O)C(F)(F)C(F)(F)C(F)(F)F)c1cccs1`, for which the AC50 is 45.7 µM (active) and 46.4 µM (active).
As for `CN(C)c1ccc(C(=C2C=CC(=[N+](C)C)C=C2)c2ccccc2)cc1`, the half-maximal activity concentration (AC50) is 0.00781 µM (active).
Consider `CCC(C)c1ccccc1O` (stereo not given), for which the result was inactive.
Consider `O=P(O)(O)CCC(F)(F)C(F)(F)C(F)(F)C(F)(F)C(F)(F)C(F)(F)C(F)(F)C(F)(F)F`, for which the result was inactive.
In the case of `Clc1ccc(Nc2nnc(Cc3ccncc3)c3ccccc23)cc1`, the result was inactive.
With `CC[N+](CC)(CC)Cc1ccccc1`, the result was inactive.
On to `COc1cc(OC)nc(NC(=O)NS(=O)(=O)Nc2ccccc2C(=O)N(C)C)n1`, for which the result was inactive.
In the case of `Cc1cccc2c1ccc1ccccc12`, the outcome was inactive.
In the case of `O=C(NO)c1ccccc1`, the result was inactive.
Regarding `CCCCCc1ccc(O)cc1`, the AC50 is 32.4 µM (active).
As for `CN(Cc1cnc2nc(N)nc(N)c2n1)c1ccc(C(=O)N[C@@H](CCC(=O)O)C(=O)O)cc1`, the outcome was inactive.
For the compound `Cc1[nH]nc2c1N=C(c1ccccc1Cl)c1cc([N+](=O)[O-])ccc1N2`, the AC50 is 3.99 µM (active).
Consider `COC1=CC(=O)C[C@@H](C)[C@]12Oc1c(Cl)c(OC)cc(OC)c1C2=O`, for which the result was inactive.
For `CCCCC(CC)C(=O)O` (stereo not given), the outcome was inactive.
As for `C=CC(=O)OCCC(F)(F)C(F)(F)C(F)(F)C(F)(F)C(F)(F)C(F)(F)C(F)(F)C(F)(F)F`, the outcome was inactive.
As to `C=CC(C)(CCC=C(C)C)OC(C)=O` (stereo not given), the result was inactive.
On to `C[C@]12CC[C@@H]3c4ccc(O)cc4CC[C@H]3[C@@H]1C[C@@H](O)[C@@H]2O`, for which the outcome was inactive.
Same read-out and setting: the same measure for `CC1=NN(c2ccccc2)C(=O)C1`: “inactive”.
As to `O=S(=O)(O)C(F)(F)C(F)(F)C(F)(F)C(F)(F)C(F)(F)C(F)(F)C(F)(F)C(F)(F)C(F)(F)C(F)(F)F`, the outcome was inactive.
Turning to `O=C1NS(=O)(=O)c2ccccc21`, the result was inactive.
The same measure, in the same setting: for `O=C(c1ccccc1)c1ccccc1` the value was “inactive”.
With `CCCCc1oc2ccccc2c1C(=O)c1cc(I)c(OCCN(CC)CC)c(I)c1`, the AC50 was 24.3 µM (active).
For `O=C(O)C(F)(F)OC(F)(F)C(F)(F)OC(F)(F)C(F)(F)OC(F)(F)C(F)(F)C(F)(F)C(F)(F)F`, the AC50 was 45.6 µM (active) and 48.4 µM (active).
Regarding `CCCCCCCCCCCC`, the AC50 is 33 µM (active) and 31 µM (active).
As to `CCCCCCCCCCCCCCC`, the result was inactive.
Take `OCC(F)(F)C(F)(F)C(F)(F)C(F)(F)C(F)(F)C(F)(F)C(F)(F)C(F)(F)C(F)(F)C(F)(F)C(F)(F)F`: the outcome was inactive.
On the same count and under the same terms, the same measure for `CCCCCCCCCCCCOS(=O)(=O)O`: “inactive”; for `C=CC(=C)CC/C=C(\C)CCC=C(C)C`: “inactive”.
With `O=C1OC2(c3ccccc31)c1cc(I)c(O)c(I)c1Oc1c2cc(I)c(O)c1I`, the AC50 is 9.02 µM (active).
Regarding `CN(C)CCOC(c1ccccc1)c1ccccc1`, the outcome was inactive.
`CN(CCO)S(=O)(=O)C(F)(F)C(F)(F)C(F)(F)C(F)(F)C(F)(F)C(F)(F)C(F)(F)C(F)(F)F`: the result was inactive.
Consider `Oc1c(Cl)cc(Cl)cc1Sc1cc(Cl)cc(Cl)c1O`, for which the half-maximal activity concentration (AC50) was 32.9 µM (active) and 30.9 µM (active).
With `CCCCC(CC)C(=O)OCCOCCOCCOCCOC(=O)C(CC)CCCC` (stereo not given), the result was inactive.
Turning to `O=C(CCCN1CCC(O)(c2ccc(Cl)cc2)CC1)c1ccc(F)cc1`, the outcome was inactive.
Turning to `O=C(NCc1ncc(C(F)(F)F)cc1Cl)c1c(Cl)cccc1Cl`, the outcome was inactive.
Consider `CC(=O)Nc1ccc(O)cc1`, for which the result was inactive.
As for `O=C1c2ccc(O)c(O)c2C(=O)c2c(O)ccc(O)c21`, the outcome was inactive.
Turning to `N=C(N)c1ccc(OCCCCCOc2ccc(C(=N)N)cc2)cc1`, the outcome was inactive.
On the same count and under the same terms, the same measure for `O=C(O)CCC(F)(F)C(F)(F)C(F)(F)C(F)(F)C(F)(F)F`: “inactive”.
As to `C=COC(=O)C(C)(C)CCCCCC`, the AC50 was 31.1 µM (active).
